Test [1] concerns the target Tyrosine-protein kinase Lck (Homo sapiens) (UniProt P06239). Conditions: at 10 µM.
The target is the same in test [2]. Conditions: at 1 µM.
Test [3] shares this target. Conditions: at 10 µM. This is another data set of the same source.
For test [4], the target named is Tyrosine-protein kinase Lyn (Homo sapiens) (UniProt P07948). As to conditions: at 10 µM.
Test [5] addresses Mitogen-activated protein kinase 3 (Homo sapiens) (UniProt P27361). As to conditions: at 1 µM.
For test [6] the target is unchanged. Conditions: at 10 µM.
In test [7] the target is Mitogen-activated protein kinase 1 (Homo sapiens) (UniProt P28482). Conditions: at 1 µM.
Sequence of Mitogen-activated protein kinase 1 (Homo sapiens) (P28482 whole entry): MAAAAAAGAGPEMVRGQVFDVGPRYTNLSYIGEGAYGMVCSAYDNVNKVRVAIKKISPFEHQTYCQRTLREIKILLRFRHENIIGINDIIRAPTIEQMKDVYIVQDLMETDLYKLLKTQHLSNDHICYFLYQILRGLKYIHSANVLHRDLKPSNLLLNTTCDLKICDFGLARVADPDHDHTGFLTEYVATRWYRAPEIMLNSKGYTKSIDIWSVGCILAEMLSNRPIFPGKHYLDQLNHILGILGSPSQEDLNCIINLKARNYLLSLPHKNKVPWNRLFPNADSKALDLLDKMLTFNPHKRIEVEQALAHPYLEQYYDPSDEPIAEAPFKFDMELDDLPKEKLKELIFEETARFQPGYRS
Test [8] addresses MAP kinase-activated protein kinase 2 (Homo sapiens) (UniProt P49137). Conditions: at 1 µM.
The target is the same in test [9]. As to conditions: at 10 µM.
In test [10] the target is MAP kinase-activated protein kinase 3 (Homo sapiens) (UniProt Q16644). As to conditions: at 10 µM.
Sequence of MAP kinase-activated protein kinase 3 (Homo sapiens) (Q16644 whole entry, looked up): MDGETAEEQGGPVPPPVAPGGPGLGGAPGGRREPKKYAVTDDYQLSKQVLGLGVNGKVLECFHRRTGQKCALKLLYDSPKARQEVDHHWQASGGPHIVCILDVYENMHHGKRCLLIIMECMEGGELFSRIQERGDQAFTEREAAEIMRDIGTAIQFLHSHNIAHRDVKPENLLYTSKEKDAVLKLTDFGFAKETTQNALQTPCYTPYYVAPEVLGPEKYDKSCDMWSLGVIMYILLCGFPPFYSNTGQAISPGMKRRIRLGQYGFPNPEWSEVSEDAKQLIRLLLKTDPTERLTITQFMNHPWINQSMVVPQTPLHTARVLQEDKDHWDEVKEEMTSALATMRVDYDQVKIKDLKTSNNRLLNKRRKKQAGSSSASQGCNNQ
The target of test [11] is Serine/threonine-protein kinase MARK1 (Homo sapiens) (UniProt Q9P0L2). As to conditions: at 1 µM.
Sequence of Serine/threonine-protein kinase MARK1 (Homo sapiens) (Q9P0L2 whole entry, looked up): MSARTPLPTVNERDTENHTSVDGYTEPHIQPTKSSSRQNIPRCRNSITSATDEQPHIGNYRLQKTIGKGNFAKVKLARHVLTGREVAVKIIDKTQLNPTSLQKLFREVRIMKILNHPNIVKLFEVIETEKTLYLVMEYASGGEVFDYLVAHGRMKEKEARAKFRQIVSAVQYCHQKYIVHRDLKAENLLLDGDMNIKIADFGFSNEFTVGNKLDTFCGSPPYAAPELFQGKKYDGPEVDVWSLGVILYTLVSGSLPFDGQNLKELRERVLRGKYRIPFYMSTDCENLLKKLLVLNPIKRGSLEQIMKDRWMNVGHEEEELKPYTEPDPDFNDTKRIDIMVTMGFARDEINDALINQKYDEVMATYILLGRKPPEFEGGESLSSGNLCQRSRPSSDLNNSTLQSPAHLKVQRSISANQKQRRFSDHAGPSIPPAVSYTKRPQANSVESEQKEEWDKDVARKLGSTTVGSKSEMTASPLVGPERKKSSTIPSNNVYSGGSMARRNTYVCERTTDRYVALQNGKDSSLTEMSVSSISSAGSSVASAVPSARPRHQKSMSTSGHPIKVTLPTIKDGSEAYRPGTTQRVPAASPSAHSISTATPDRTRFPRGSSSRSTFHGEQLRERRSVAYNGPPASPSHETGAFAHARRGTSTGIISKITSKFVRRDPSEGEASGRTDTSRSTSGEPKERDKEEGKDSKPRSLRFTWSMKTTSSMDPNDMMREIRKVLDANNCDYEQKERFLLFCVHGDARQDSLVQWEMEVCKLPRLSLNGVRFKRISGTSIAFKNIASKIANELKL
For test [12] the target is unchanged. As to conditions: at 10 µM.
Test [13] addresses Dual specificity mitogen-activated protein kinase kinase 1 (Homo sapiens) (UniProt Q02750). Conditions: at 1 µM.
The target is the same in test [14]. Conditions: at 10 µM.
The target of test [15] is Maternal embryonic leucine zipper kinase (Homo sapiens) (UniProt Q14680). Conditions: at 1 µM.
Sequence of Maternal embryonic leucine zipper kinase (Homo sapiens) (Q14680 whole entry, looked up): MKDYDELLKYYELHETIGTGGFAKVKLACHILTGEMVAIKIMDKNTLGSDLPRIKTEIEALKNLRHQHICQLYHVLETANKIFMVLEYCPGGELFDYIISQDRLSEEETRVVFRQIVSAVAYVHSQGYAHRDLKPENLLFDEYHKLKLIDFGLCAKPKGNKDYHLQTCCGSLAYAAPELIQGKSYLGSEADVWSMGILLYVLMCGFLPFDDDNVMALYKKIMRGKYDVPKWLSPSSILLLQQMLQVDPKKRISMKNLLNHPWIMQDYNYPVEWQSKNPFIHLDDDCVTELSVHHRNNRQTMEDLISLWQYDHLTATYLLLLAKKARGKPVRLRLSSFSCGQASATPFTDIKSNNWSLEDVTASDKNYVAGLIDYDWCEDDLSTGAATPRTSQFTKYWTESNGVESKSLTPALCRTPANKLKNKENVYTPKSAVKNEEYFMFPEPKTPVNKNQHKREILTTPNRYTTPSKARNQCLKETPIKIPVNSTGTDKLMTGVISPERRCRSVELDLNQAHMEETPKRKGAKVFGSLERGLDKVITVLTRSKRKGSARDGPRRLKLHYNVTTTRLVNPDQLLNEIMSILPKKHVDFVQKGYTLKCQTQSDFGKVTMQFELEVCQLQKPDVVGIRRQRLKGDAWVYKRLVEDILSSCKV
Test [16] has the same target. As to conditions: at 10 µM.
For test [17], the target named is Misshapen-like kinase 1 (Homo sapiens) (UniProt Q8N4C8). As to conditions: at 1 µM.
Test [18] has the same target. Conditions: at 10 µM.
Test [19] addresses Tyrosine-protein kinase Lyn (Homo sapiens) (UniProt P07948). Conditions: at 1 µM.
Test [20] addresses Mitogen-activated protein kinase 1 (Homo sapiens) (UniProt P28482). As to conditions: at 10 µM.

Sequence of Tyrosine-protein kinase Lyn (Homo sapiens) (P07948 2-512 limits assumed): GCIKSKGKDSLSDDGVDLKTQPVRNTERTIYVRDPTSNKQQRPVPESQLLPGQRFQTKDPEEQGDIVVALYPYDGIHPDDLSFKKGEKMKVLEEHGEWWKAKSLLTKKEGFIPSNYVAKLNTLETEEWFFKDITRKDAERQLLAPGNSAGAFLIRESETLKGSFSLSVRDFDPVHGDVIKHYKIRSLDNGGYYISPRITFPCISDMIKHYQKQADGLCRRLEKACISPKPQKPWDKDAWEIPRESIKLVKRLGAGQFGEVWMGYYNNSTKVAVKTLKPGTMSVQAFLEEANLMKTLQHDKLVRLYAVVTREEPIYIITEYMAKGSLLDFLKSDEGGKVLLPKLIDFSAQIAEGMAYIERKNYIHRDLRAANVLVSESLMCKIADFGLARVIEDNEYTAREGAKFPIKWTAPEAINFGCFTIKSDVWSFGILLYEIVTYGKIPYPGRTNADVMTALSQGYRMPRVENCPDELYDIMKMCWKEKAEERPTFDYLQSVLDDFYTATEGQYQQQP
Sequence of MAP kinase-activated protein kinase 2 (Homo sapiens) (P49137 whole entry, looked up): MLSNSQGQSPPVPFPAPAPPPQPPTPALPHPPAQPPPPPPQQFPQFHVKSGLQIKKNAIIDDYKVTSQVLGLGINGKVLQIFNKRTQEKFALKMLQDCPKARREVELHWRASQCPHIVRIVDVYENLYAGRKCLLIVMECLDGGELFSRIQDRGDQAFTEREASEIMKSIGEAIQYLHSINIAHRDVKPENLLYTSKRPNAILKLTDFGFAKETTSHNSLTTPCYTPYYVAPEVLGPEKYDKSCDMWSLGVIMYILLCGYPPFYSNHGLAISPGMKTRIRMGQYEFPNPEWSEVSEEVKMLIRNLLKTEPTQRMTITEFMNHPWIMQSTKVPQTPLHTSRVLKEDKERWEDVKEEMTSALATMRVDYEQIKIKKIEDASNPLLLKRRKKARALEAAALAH
Sequence of Mitogen-activated protein kinase 3 (Homo sapiens) (P27361 whole entry): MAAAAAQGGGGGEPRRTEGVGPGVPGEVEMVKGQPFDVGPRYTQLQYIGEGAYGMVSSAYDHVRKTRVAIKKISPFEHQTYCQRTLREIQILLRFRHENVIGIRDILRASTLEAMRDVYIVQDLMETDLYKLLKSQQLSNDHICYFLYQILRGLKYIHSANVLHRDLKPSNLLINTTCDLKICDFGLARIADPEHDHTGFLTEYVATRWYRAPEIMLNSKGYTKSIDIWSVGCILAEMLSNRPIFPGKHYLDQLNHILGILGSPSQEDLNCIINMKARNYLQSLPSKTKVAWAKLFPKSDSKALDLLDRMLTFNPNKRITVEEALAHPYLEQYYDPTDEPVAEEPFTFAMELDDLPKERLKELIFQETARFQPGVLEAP
Sequence of Tyrosine-protein kinase Lck (Homo sapiens) (P06239 2-509 limits assumed): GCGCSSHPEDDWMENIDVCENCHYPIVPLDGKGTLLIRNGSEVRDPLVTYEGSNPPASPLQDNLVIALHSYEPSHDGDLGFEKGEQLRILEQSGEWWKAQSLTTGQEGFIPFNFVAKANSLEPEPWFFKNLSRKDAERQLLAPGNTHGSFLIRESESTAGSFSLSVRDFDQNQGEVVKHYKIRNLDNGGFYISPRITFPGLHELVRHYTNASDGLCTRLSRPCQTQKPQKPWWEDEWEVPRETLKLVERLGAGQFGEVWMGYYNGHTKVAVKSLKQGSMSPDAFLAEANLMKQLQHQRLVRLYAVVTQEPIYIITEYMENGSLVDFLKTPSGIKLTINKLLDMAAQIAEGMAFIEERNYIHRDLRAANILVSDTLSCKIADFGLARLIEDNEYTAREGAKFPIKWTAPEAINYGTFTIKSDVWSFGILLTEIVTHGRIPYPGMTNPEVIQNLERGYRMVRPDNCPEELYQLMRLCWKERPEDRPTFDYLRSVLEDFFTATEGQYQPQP
Sequence of Dual specificity mitogen-activated protein kinase kinase 1 (Homo sapiens) (Q02750 whole entry): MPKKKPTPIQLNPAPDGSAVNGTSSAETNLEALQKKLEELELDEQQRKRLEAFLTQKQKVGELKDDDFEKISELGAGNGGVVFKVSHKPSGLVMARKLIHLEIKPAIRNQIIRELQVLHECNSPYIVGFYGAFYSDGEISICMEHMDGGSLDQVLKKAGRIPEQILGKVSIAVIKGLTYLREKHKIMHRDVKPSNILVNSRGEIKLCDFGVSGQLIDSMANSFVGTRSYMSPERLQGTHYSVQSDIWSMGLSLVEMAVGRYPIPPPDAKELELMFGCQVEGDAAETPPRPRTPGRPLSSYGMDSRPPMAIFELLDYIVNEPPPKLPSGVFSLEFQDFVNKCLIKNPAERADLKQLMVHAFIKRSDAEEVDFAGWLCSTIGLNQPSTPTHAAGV

On to `O=c1cc(N2CCNCC2)oc2c(-c3ccccc3)cccc12`, for which the residual activity in test [1] was 85%; in test [2], 92%; in test [3] it was 88%; in test [4], 71%; in [5] it was 86%; in [6], 87%. Also, the residual activity in test [7] was found to be 101%; in test [8], 94%; in test [9] it was 85%; in test [10] it was 89%; in [11] it was 82%; in test [12] it was 89%. In addition, the residual activity stood at 99% in [13]; 89% in test [14]; 80% in [15]; 78% in test [16]; 104% in test [17]; 99% in [18].

For the compound `O=C(CCCc1ccc(-c2ccccc2F)cc1)Nc1ccc(O)cc1`, the residual activity in [1] came to 58%; in [2], 99%; in [3] it was 88%; in [19], 97%; in test [4], 85%; in [5] it was 100%. Besides, the residual activity came to 88% in test [6]; 106% in [7]; 92% in test [20]; 95% in test [8]; 76% in [9]; 102% in test [11]. Further, the residual activity is 94% in test [12]; 103% in test [13]; 111% in [14]; 100% in test [15]; 77% in [16]; 111% in test [17]. For the same compound, the residual activity in test [18] worked out at 102%.

For `O=C1C(Cl)=C(N2C(=O)CCC2=O)C(=O)c2ccccc21`, the residual activity was 99% in test [1]; 93% in [3]; 87% in test [19]; 84% in test [4]; 102% in test [5]; 91% in [6]. In addition, the residual activity in test [8] was found to be 69%; in test [9] it was 87%; in test [10] it was 100%; in [11], 82%; in test [12] it was 81%; in test [14] it was 67%. Moreover, the residual activity in test [16] came out at 70%.

As for `O=C1NC(=O)C(c2cn(CCCn3ccnc3)c3ccccc23)=C1Nc1ccccc1`, the residual activity amounted to 65% in [1]; 66% in [3]; 39% in test [4]; 70% in test [6]; 104% in test [7]; 110% in test [20]. In addition, the residual activity in test [8] was 100%; in test [11], 77%; in [12], 51%; in [13], 104%; in test [14] it was 39%; in [18], 47%.

For `O=C(c1cc2cc(O)ccc2[nH]1)c1cc2cc(O)ccc2[nH]1`, the residual activity in test [1] is 2%; in test [2] it was 22%; in [3], 7%; in [19] it was 6%; in test [4] it was -1%; in [5], 82%. Besides, the residual activity in test [6] was determined as 64%; in test [8], 64%; in test [9], 51%; in test [11] it was 40%; in test [12] it was 5%; in [13] it was 80%. For the same compound, the residual activity worked out at 26% in test [14]; 27% in test [15]; 3% in test [16]; 21% in [17]; 4% in [18].

With `CCN(CC)CCNC(=O)c1c(C)[nH]c(/C=C2\C(=O)Nc3ccc(Cl)cc32)c1C`, the residual activity in [1] is 2%; in test [2], 6%; in [3], -1%; in test [19] it was 2%; in [4] it was 3%; in [6], 115%. Also, the residual activity in test [11] worked out at 14%; in [12], 3%; in [13], 21%; in test [14], 8%; in test [15], 8%; in test [16], 3%. The residual activity in [17] came out at 9%; in test [18], 2%.

For the compound `O=C(NC(NC(=S)Nc1ccc(F)c([N+](=O)[O-])c1)C(Cl)(Cl)Cl)C(c1ccccc1)c1ccccc1` (stereo unspecified), the residual activity is 55% in [1]; 86% in [2]; 74% in test [3]; 89% in test [19]; 66% in test [4]; 82% in test [5]. The residual activity in [6] stood at 82%; in test [8], 90%; in test [9] it was 78%; in test [11], 96%; in test [12], 80%; in test [15] it was 76%. Moreover, the residual activity in test [16] was 76%.

As to `COc1cc2nccc(Oc3ccc(NC(=O)Nc4cc(C)on4)c(Cl)c3)c2cc1OC`, the residual activity in [1] is 1%; in [2] it was -2%; in test [3], 1%; in test [19], -1%; in test [4], 2%; in test [7], 103%. Besides, the residual activity is 104% in [20]; 67% in [10]; 99% in test [11]; 62% in test [13]; 20% in test [14]; 80% in test [16]. In addition, the residual activity in test [17] turned out to be 71%; in test [18], 21%.

In the case of `CCCCc1c(-c2ccc(O)cc2)[nH]c2nccnc12`, the residual activity is 50% in test [1]; 63% in test [2]; 59% in test [3]; 96% in [5]; 73% in [6]; 98% in [8]. Besides, the residual activity in [11] turned out to be 74%; in [12] it was 38%; in [15] it was 76%; in test [16] it was 72%; in [17], 97%; in test [18] it was 86%.

`Nc1nc(Nc2ccc(S(N)(=O)=O)cc2)nn1C(=O)c1c(F)cccc1F`: the residual activity is 29% in test [1]; 66% in [2]; 18% in test [3]; 40% in test [19]; 11% in test [4]; 102% in test [5]. Also, the residual activity in test [13] came out at 73%; in test [14], 64%; in test [17], 107%; in [18], 80%.

Take `O=C(O)/C=C/c1cc(Br)c(Br)c(Br)c1Br`: the residual activity in [1] came to 95%; in test [3], 80%; in test [19], 70%; in test [4], 63%; in test [5], 106%; in [6] it was 104%. The residual activity was found to be 93% in test [8]; 79% in [9]; 82% in test [10]; 104% in test [11]; 82% in [12]; 106% in [13]. Further, the residual activity in test [14] was determined as 65%; in [15] it was 82%; in test [16] it was 80%; in test [17] it was 105%; in [18], 87%.

Take `c1ccc(-c2cnc(Nc3ccc(OCCN4CCCC4)cc3)s2)cc1`: the residual activity was 19% in [1]; 36% in [2]; 5% in [3]; 29% in test [19]; 4% in [4]; 104% in [10]. For the same compound, the residual activity in test [13] worked out at 113%; in test [15] it was 64%; in test [16], 20%; in [17] it was 61%; in test [18] it was 12%.

For the compound `COc1ccc(CNC(=O)Nc2ncc([N+](=O)[O-])s2)cc1`, the residual activity in test [1] turned out to be 37%; in test [2], 6%; in test [3], 9%; in test [7], 120%; in [20], 101%; in test [12], 76%.

Take `CC(C)N(CCC(=O)c1ccc2ccccc2c1)Cc1ccccc1`: the residual activity turned out to be 77% in [1]; 85% in [5]; 76% in test [6]; 73% in [11]; 75% in test [12]; 75% in test [15]. In addition, the residual activity in [16] is 87%.

Take `O=C1Nc2ccccc2/C1=C\c1c(Cl)[nH]c2ccccc12`: the residual activity in [1] stood at 48%; in [3], 55%; in [4], 62%; in [7], 121%; in test [10], 85%; in test [12], 74%. The residual activity was determined as 77% in [15] and 30% in test [16].
